SRC1 TRFRET art: TR-FRET detection interference compounds, primary screen, artefact control for PPARgamma SRC-1 recruitment agonists, biochemical, TR-FRET emission ratio | hit rate 0.34% among 99,000 | TR-FRET detection artefact counter-screen; active compounds read high | TR-FRET ratio at 8 µM; in the data active = TR-FRET ratio above about 2300
SRC2 TRFRET art: TR-FRET signal artefacts, primary screen, artefact control for PPARgamma SRC-2 agonist project, biochemical; TR-FRET artefact counter-screen; active compounds read high; AID 1049, 2008; hit rate 0.4% among 200,000; TR-FRET ratio at 8 µM
PPARg SRC-3 ag: PPARgamma agonists recruiting SRC-3 coactivator, primary screen, biochemical | hit rate 0.26% among 200,000 | activation, % at 8 µM | biochemical PPARgamma/SRC-3 coactivator recruitment assay; in the data active = activation above about 23%;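 note: 0% = DMSO and 100% = reference agonist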
Target sequence (P37231 whole entry, looked up): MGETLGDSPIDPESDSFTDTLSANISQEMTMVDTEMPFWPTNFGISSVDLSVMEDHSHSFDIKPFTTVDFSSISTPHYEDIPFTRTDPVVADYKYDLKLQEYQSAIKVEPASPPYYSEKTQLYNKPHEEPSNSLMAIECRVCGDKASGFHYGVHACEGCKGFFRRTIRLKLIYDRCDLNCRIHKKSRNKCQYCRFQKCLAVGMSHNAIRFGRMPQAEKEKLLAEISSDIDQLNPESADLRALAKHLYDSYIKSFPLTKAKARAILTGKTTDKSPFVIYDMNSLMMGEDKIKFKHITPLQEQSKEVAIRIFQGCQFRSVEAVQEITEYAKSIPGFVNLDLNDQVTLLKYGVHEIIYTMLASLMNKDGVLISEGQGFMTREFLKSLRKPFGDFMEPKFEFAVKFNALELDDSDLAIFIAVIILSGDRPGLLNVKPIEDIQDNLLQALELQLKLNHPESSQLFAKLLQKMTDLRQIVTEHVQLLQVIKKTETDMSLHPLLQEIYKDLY
PPARg SRC-2 ag: agonists of PPARg-SRC-2 recruitment, primary screen, biochemical, HTS | hit rate 0.34% among 200,000 | Peroxisome proliferator-activated receptor gamma (Homo sapiens), P37231 | PPARgamma LBD-SRC-2 recruitment | activation, % at 8 µM; in the data active = activation above about 22%;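 note: 0% = vehicle and 100% = reference agonist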
SRC3 TRFRET art: TR-FRET detection interference compounds, artefact control for PPARgamma SRC-3 recruitment agonists, biochemical, TR-FRET ratio | TR-FRET artefact counter-screen, PPARgamma/SRC-3 format; active compounds read high | TR-FRET ratio at 8 µM | hit rate 0.39% among 99,000
PPARg SRC1 recr: PPARgamma agonists recruiting SRC-1 coactivator, primary screen, biochemical; activation, % at 8 µM; PPARgamma-SRC-1 coactivator recruitment biochemical assay; Peroxisome proliferator-activated receptor gamma (Homo sapiens), P37231; hit rate 0.41% among 200,000; in the data active = activation above about 19%;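 note: 0% = DMSO and 100% = reference agonist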
PPARg SRC2 ag: agonists of PPARgamma SRC-2 coactivator recruitment, confirmation, biochemical, HTS. shares compounds with PPARg SRC-3 ag. biochemical SRC-2 recruitment by PPARgamma. activation, % at 8 µM. hit rate 52% among 790; in the data active = activation above about 22%;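 note: 0% = vehicle alone and 100% = reference agonist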
PPARg SRC1 conf: PPARgamma agonists recruiting SRC-1 coactivator, confirmation, biochemical; shares compounds with PPARg SRC-3 ag; PPARgamma–SRC-1 coactivator recruitment biochemical assay; activation, % at 8 µM; hit rate 43% among 790; in the data active = activation above about 20%;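 note: 0% = vehicle wells and 100% = reference agonist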
PPARg SRC3 conf: PPARgamma-driven SRC-3 coactivator recruitment agonists, confirmation, biochemical. shares compounds with PPARg SRC-3 ag. biochemical PPARgamma-SRC-3 coactivator recruitment, agonist mode. activation, % at 8 µM. hit rate 29% among 790. AID 1301, 2008; in the data active = activation above about 24%;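 note: 0% = vehicle wells and 100% = reference agonist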
The depositor's hits bear a star; nt = not tested or not shown. Shown are actives, neighbours in structure and some others; about 0.84% of the full set was active somewhere. Cut-off read from the data, not from the text of the source, unless noted: active = TR-FRET ratio above about 2000; inactive = the rest.

SMILES	SRC1 TRFRET art	SRC2 TRFRET art	PPARg SRC-3 ag	PPARg SRC-2 ag	SRC3 TRFRET art	PPARg SRC1 recr	PPARg SRC2 ag	PPARg SRC1 conf	PPARg SRC3 conf
COc1ccccc1C1=NN(C(=S)Nc2ccccc2)C(c2ccco2)C1 (configuration not stated)	nt	1731	23	19	nt	19*	22*	19	13
CC(=O)c1cc(NC(=O)c2ccc(Cl)cc2)c(=O)oc1/C=C/N(C)C	nt	1524	12	6	nt	20*	12	8	9
Cc1ccccc1-n1c(C)nnc1SCC(=O)N1CCc2ccccc2C1	1934	1526	6	-5	1554	6	nt	nt	nt
COc1ccccc1OCC(=O)Nc1nnc(-c2ccco2)s1	nt	2199*	35*	31*	nt	28*	24*	21*	15
CC(C)(O)C#Cc1ccc(C(=O)N2CCN(c3ccc(Cl)cc3)CC2)cc1	1637	1578	-3	-5	1404	-2	nt	nt	nt
O=C(Nc1ccc(S(=O)(=O)Nc2ncccn2)cc1)c1ccc(Br)s1	nt	2098*	37*	22*	nt	13	23*	12	15
C=CCSC1=N/C(=C\c2ccc(C(=O)O)cc2)C(=O)S1	1986	1639	2	4	1528	4	nt	nt	nt
CCOc1ccc(CCNC(=O)CSc2cc(=O)n(CC)c3ccccc23)cc1OCC	2106	2084*	15	31*	1684	20*	25*	18	17
Cn1c(=O)cc(SCC(=O)N2CCN(c3ccccn3)CC2)c2ccccc21	nt	2556*	53*	55*	nt	38*	40*	29*	27*
CCn1c(=O)cc(SCC(=O)NCC2CCCO2)c2ccccc21 (configuration not stated)	nt	2825*	66*	50*	nt	31*	35*	21*	23
Cn1cccc1C(=O)NC(=O)COC(=O)c1ccccc1Sc1ccccc1C#N	nt	3090*	29*	22*	nt	24*	19	19	10
Cc1ccc(/C=[N+](\[O-])c2ccc(N(C)C)cc2)c2nsnc12	2222	1862	11	10	1884	27*	17	12	8
Cn1c(=O)cc(SCC(=O)NCc2ccc(F)cc2)c2ccccc21	2122	2135*	16	18	2264*	25*	22*	18	15
COc1ccc(C2=NN(C(=O)CN3CCCCC3)C(c3ccc(C)cc3)C2)cc1 (configuration not stated)	1708	1498	1	1	1434	2	nt	nt	nt
CC1=C(C(=O)Nc2ccc(C)cc2C)C(c2ccc(C)o2)NC(=S)N1 (configuration not stated)	1733	1488	4	-10	1582	-3	nt	nt	nt
C=CCOc1c(Cl)cc(CNc2ccc(N(C)C)cc2)cc1OC	nt	2956*	120*	103*	nt	60*	9	9	6
COCc1cc(C)nc2sc3c(=O)oc(C)nc3c12	nt	1809	3	13	nt	20*	7	2	1
CC1CCCN(S(=O)(=O)c2ccccc2[N+](=O)[O-])C1 (configuration not stated)	1790	1610	4	0	1703	6	nt	nt	nt
O=C(Nc1ccccc1)c1sc(N2CCOCC2)nc1-c1ccccc1	2033	1762	7	13	1655	6	nt	nt	nt
S=c1nc(-c2cccc(Cl)c2)[nH][nH]1	2102	1956	7	28*	2145*	16	24*	21*	17
Cc1ccc2nc(COc3ccc(Cl)cc3)cc(=O)n2c1	1740	1538	2	3	1661	7	nt	nt	nt
COc1cc(CN2CCN(C(C)C)C(CCO)C2)ccc1OCc1ccccc1 (configuration not stated)	1783	1555	-3	4	1726	5	nt	nt	nt
O=C(Cn1cnc([N+](=O)[O-])n1)NC1CC1	1858	1456	-1	1	1617	-1	nt	nt	nt
CC(C)(O)C#Cc1ccc(C(=O)NCc2ccccc2)s1	nt	1668	10	8	nt	6	nt	nt	nt
O=C(Nc1ccc(F)cc1F)c1csc(-c2ccncc2)n1	1880	1625	4	2	1707	4	nt	nt	nt
SMILES	SRC1 TRFRET art	SRC2 TRFRET art	PPARg SRC-3 ag	PPARg SRC-2 ag	SRC3 TRFRET art	PPARg SRC1 recr	PPARg SRC2 ag	PPARg SRC1 conf	PPARg SRC3 conf
COc1ccc(OCC(=O)Nc2cc(-c3nn4c(C)nnc4s3)ccc2C)cc1	nt	1633	24	-3	nt	28*	21	17	13
Cc1[nH]c2ccccc2c1/C=C(\C#N)C(=O)NCc1ccccc1	1808	1429	2	-1	1618	5	nt	nt	nt
Cc1n(-c2ccccc2)c2ccc(Cl)cc2[n+]1CCO	2016	1502	0	1	1571	9	nt	nt	nt
CCn1cc(C=C2C(=O)c3ccccc3C2=O)c2ccccc21	1699	1517	2	3	1506	-8	nt	nt	nt
Cc1cc(N2C(=O)C(O)=C(C(=O)c3ccc(C)o3)C2c2cccs2)no1 (configuration not stated)	nt	2253*	45*	37*	nt	35*	19	13	13
Nc1nc(-c2ccccc2)nn1S(=O)(=O)c1ccccc1	1951	1596	2	-2	1559	11	nt	nt	nt
CCN(CC)C(=O)c1sc2[nH]c(=S)n(-c3ccccc3)c(=O)c2c1C	nt	1795	9	27*	nt	13	10	7	8
CCOc1ccccc1NC(=O)CSc1ncnc2c1oc1ccccc12	nt	1627	0	6	nt	11	nt	nt	nt
COc1ccc(Nc2cc(C)c3ccccc3n2)cc1	1815	1594	-2	-3	1923	13	nt	nt	nt
COC(=O)c1c(Cl)c2n3ccccc3c(C)c(-c3ccccc3)c-2c1C(=O)OC	2328*	2016*	11	24*	2198*	18	1	3	3
COc1ccc(-c2csc(C3=C(O)CN(CCCN4CCCC4=O)C3=N)n2)cc1OC	1830	1650	6	-4	1471	5	nt	nt	nt
CCOC(=O)C1(CCCc2ccccc2)CCN(C(=O)C(C)n2cncn2)CC1 (configuration not stated)	1610	1657	1	-5	1592	2	nt	nt	nt
O=C(COC(=O)CCC(=O)c1cccs1)NC1CC1	1671	1512	0	3	1702	-5	nt	nt	nt
COC(=O)c1cc(Br)c(=O)n(-c2nccs2)c1	nt	2990*	74*	57*	nt	37*	22*	10	16
CCOC(=O)CS(=O)(=O)c1ccccc1	nt	1540	4	0	nt	1	nt	nt	nt

Bioassay records as filed in PubChem BioAssay.
